# Screens (PubChem BioAssay)
# Hits are enriched below; roughly 2.4% of the tested compounds scored in any of these assays.
# Cruzain Triton = cruzain (T. cruzi) inhibition with detergent. 0.43% of 200,000 active. purified cruzain, Z-FR-AMC fluorescence, 0.01% Triton. Potency, µM, for the others: max response, negative = inhibition, hits mostly inhibitors. P25779;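 note: plate controls were neutral wells for no effect and buffer without enzyme for full effect; nearly all actives have a fitted effect of over 40% in size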
# Target sequence (P25779 123-467 limits assumed): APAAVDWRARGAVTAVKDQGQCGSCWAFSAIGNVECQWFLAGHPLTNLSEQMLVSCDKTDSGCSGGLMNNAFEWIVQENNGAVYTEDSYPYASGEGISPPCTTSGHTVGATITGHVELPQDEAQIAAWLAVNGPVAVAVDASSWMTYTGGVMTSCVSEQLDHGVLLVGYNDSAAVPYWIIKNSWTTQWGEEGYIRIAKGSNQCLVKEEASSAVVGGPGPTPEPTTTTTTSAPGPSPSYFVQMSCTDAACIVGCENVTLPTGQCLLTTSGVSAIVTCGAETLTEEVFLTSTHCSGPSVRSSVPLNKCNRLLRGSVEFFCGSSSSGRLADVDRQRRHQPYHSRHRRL
#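 Cysteine protease activity tested under reducing, mildly acidic conditions (100 mM sodium acetate pH 5.5, 5 mM DTT) plus 0.01% Triton X-100. Cruzain 1.5 nM; substrate Z-FR-AMC 2 uM; 15 min compound preincubation at room temperature.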
# Cruzain noTriton = inhibitors of Trypanosoma cruzi cruzain without detergent | 2.3% of 200,000 active | purified cruzain, Z-FR-AMC fluorescence, no detergent | P25779 | Potency, µM, for the others: max response, negative = inhibition, most hits filed as inhibitors;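 note: plate controls were enzyme without inhibitor for no effect and buffer without enzyme for full effect; nearly all actives have a fitted effect of over 40% in size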
#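 Purified cruzain at 1.5 nM, pre-incubated 15 min with compound at room temperature in 100 mM sodium acetate pH 5.5, 5 mM DTT, 0.00005% Triton X-100. Reaction started with 2 uM Z-FR-AMC; AMC fluorescence increase over 60 s gives rate.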
# * hit, by the source's call; ? = inconclusive; ! = not confirmed by another sample. Calls come from the whole dose curve; as a rule, active = well fitted curve in the direction sought with a large enough effect; inconclusive = small, poorly fitted or top-dose-only effect, or another doubt; inactive = no such curve, though single readings can be large; an effect the other way counts as inactive or inconclusive. Potency is the fitted concentration of half-maximal effect.
SMILES,Cruzain Triton,Cruzain noTriton
Cc1cc(C)c(Nc2cc(S(=O)(=O)O)c(N)c3c2C(=O)c2ccccc2C3=O)c(C)c1,25.1µM*,?
COc1ccccc1C(=O)NCC(=O)OC(C)C(=O)NC(=O)NC1CCCCC1 (configuration not stated),8.91µM*,10µM*
CCOC(=O)c1ccc(N2CCN(c3cc(Cl)ccc3C)CC2)c(NC(=O)Nc2cccc(OC)c2)c1,-0.4%,?
COc1cc2c(cc1NC(=S)NC(=O)/C=C/c1ccc(OC)c(OC)c1)oc1ccccc12,-2.9%,-24.9%
Cn1c(O)c(N=NC(=O)c2cc(-c3cccs3)nc3ccccc23)c2ccccc21,-1.4%,10µM*
Cc1ccc(N=Nc2c(N)[nH]n3c(=O)cc(-c4ccccc4)nc23)cc1,-6.2%,-20.3%
COc1ccc(-c2nn(-c3ccccc3)cc2/C=N/NC(N)=S)cc1OC,1.58µM*,0.631µM*
COc1ccc(OC)c(NC(=O)Cn2ccn(-c3ccc(F)cc3)c(=O)c2=O)c1,-2.1%,?
CCc1cc2c(=O)c(-c3cnn(-c4ccccc4)c3)c(C)oc2cc1OCC(=O)Nc1cccc(C)c1,-1.8%,?
O=C(CSC1=Nc2ccccc2N=C(c2ccc(F)cc2)C1)NCc1ccc(Cl)cc1,-0.7%,6.3%
Cc1ccc(CNC(=O)Cn2ccn(-c3cc(C)cc(C)c3)c(=O)c2=O)cc1,-7.4%,?
CC(=O)c1cccc(NC(=O)C2CCN(C(=O)c3cnn(-c4ccccc4)c3-n3cccc3)CC2)c1,-6.3%,?
O=C(N/N=C\c1ccc(CNS(=O)(=O)c2ccc(Cl)cc2)o1)C(=O)Nc1ccc(Oc2ccccc2)cc1,-0.8%,7.94µM*
O=[N+]([O-])c1ccc(Cl)c(/C=N/NC(=S)Nc2ccccc2)c1,-7.7%,25.1µM*
COCCCNS(=O)(=O)c1ccc(N2CCCCS2(=O)=O)cc1,-0.7%,3.7%
CCc1ccccc1NC(=O)C1CCCN(c2nnc(-n3c(C)ccc3C)s2)C1 (configuration not stated),-4.5%,-6.0%
CCOc1ccc(-c2cc3c(=O)n(Cc4nc(-c5ccc(OC(C)C)cc5)oc4C)ccn3n2)cc1Cl,-1.1%,-4.7%
CC(C)[C@](N)(C(=O)O)c1ccccc1,2.0%,-2.2%
COc1cc(OC)cc(N2C(=O)CSC23C(=O)Nc2ccccc23)c1 (configuration not stated),-1.9%,9.8%
NC(N)=NC[C@H](N)C(=O)O,0.9%,-5.9%
COc1ccccc1CCNC(=O)CCc1c(C)c2cc3c(C)coc3c(C)c2oc1=O,-2.4%,-0.2%
Cc1ccc(OCC(=O)Nc2nnc(SCc3cc(=O)n4cccc(C)c4n3)s2)cc1,2.1%,-10.0%
Cc1nc(-c2ccc(S(=O)(=O)NCc3ccc(OC(C)C)cc3)cc2)co1,-4.8%,1.3%
Cc1ccc(C)c(N2CCN(C(=O)Cn3ncc4c(=O)oc5ccccc5c43)CC2)c1,-2.3%,-2.2%
O=C(CN1CCOCC1)Nc1nc(-c2ccc3c(c2)CCN3S(=O)(=O)c2ccccc2)cs1,-1.1%,?
SMILES,Cruzain Triton,Cruzain noTriton
Cc1ccccc1-n1c(C)cc(/C=C2/C(=O)NC(=O)N(Cc3ccco3)C2=O)c1C,-8.4%,4.3%
CC(=O)Nc1ccc(Nc2ncnc3c2c(-c2ccccc2)cn3-c2ccc(C)c(Cl)c2)cc1,0.6%,22.5%
CCN(CC)CCn1c(-c2ccccc2)nc2c(NCCO)nc(C)nc21,2.8%,-1.4%
O=C(c1ccc(N2C(=O)C3CC=C(Cl)CC3C2=O)cc1)N1CCCCC1 (configuration not stated),-2.1%,-3.1%
CN(C)c1nc(-c2ccc3c(c2)OCO3)nc2ccccc12,-0.5%,-10.0%
CC(C)c1ccc(/C=C(\C#N)c2nc(-c3ccc(O)cc3)cs2)cc1,7.0%,?
N=C1/C(=C\c2ccc(SCc3ccco3)o2)C(=O)N=C2SC=NN12,-19.5%,?
Cc1ccc2c(c1)sc1nc(=O)n(-c3ccc(Cl)c(Cl)c3)c(=O)n12,-2.2%,20µM*!
CCC(C(=O)NC1CCCC1)n1c(SCc2cccc(C)c2)nc2ccncc21 (configuration not stated),-15.3%,1.1%
Cc1ccc(NC(=O)CS(=O)(=O)c2nc(-c3ccc(C)cc3)cn2-c2ccc(C)cc2)cc1,-20.0%,12.6µM*
COc1ccccc1NS(=O)(=O)c1cccc(C(=O)N/N=C/c2c(C)nn(-c3ccccc3)c2N2CCCC2)c1,-3.9%,-12.6%
CCOc1ccc(-c2nc(CNC(=O)NC3CCCCC3)c(C)o2)cc1,7.0%,17.3%
CN(C)c1ccc(NC(=O)CSC2=Nc3ccccc3C3=NC(CC(=O)NCc4ccccc4)C(=O)N23)cc1 (configuration not stated),3.2%,23.3%
Cc1ccc(-c2n[nH]c3c2C(c2cccs2)N(c2ccc(Cl)cc2)C3=O)cc1 (configuration not stated),-8.5%,?
O=S(=O)(c1ccc(-c2csc(Nc3ccc(Br)cc3)n2)cc1)N1CCCC1,-1.9%,31.6µM*
C=CC[C@](C)(O)c1ccccc1,1.5%,-1.1%
O=C(/C(=C(\[O-])c1ccccc1)[n+]1ccc2ccccc2c1)c1ccc(Cl)cc1,0.1%,25.1µM*
Nc1ccc(C(=O)n2c3ccccc3c3ccccc32)cc1,-11.6%,25.1µM*
O=C(O)c1cc2c(s1)-c1ccccc1CC2,-0.6%,-4.0%
Cc1cc(C)n(CC(O)Cn2c3ccccc3c3ccccc32)c(=O)n1 (configuration not stated),0.7%,?
CC(=O)Nc1cccc(NC(=O)CSc2ccc(C(F)(F)F)cc2[N+](=O)[O-])c1,-0.9%,0.7%
O=C(Nc1ccc(N2CCOCC2)cc1)c1ccc2nc(-c3ccco3)c(-c3ccco3)nc2c1,-5.7%,-3.5%
Cc1ccc(Cn2cc(S(=O)(=O)c3ccc(Cl)cc3)c(=O)c3cc(F)ccc32)cc1,0.4%,?
COc1ccc(C2Nc3ccc4ccccc4c3-c3c2c(=O)oc2ccccc32)cc1 (configuration not stated),5.6%,10µM*
O=C(/C=C/c1cccs1)Nc1ccc(N2CCOCC2)c(S(=O)(=O)Nc2cc(Cl)ccc2Cl)c1,-3.5%,5.01µM*
SMILES,Cruzain Triton,Cruzain noTriton
Cc1cc(/C=C(\C#N)C(=O)NCCc2c[nH]c3ccccc23)c(C)n1C,-7.9%,-0.2%
CCC(C)c1ccc(OCCn2cc(/C=N/NC(=O)CSc3nnc(C)s3)c3ccccc32)cc1 (configuration not stated),0.7%,3.98µM*
COc1cccc2c1Oc1ncccc1N(c1ccc(C(=O)NCc3ccccc3Cl)s1)C2,-25.0%,25.1µM*
Cc1ccc(CN(Cc2cccn2-c2nnc(N3CCCC3=O)s2)C(=O)Nc2ccccc2C(F)(F)F)cc1,-4.9%,?
CCOC(=O)c1c(NC(=O)c2ccccc2N(C)S(=O)(=O)c2ccccc2)sc2c1CCCC2,-2.1%,20µM*
CCN(CC)c1ccc(C(=O)OCC(=O)Nc2cc3oc4ccccc4c3cc2OC)cc1,-16.7%,12.6µM*
COc1ccc(OC)c(Nc2sc(C(=O)c3ccccc3)c(N)c2S(=O)(=O)c2ccccc2)c1,-1.6%,7.94µM*
COc1ccccc1-c1nc(C#N)c(N2CCN(Cc3ccccc3)CC2)o1,-18.8%,-2.0%
COc1ccc(NC(=O)N2CCN(S(=O)(=O)c3ccc4c(ccn4C)c3)CC2)c(OC)c1,-4.5%,8.9%
Cc1cccc(CSc2nc3c(c(=O)[nH]2)C(c2cccc(O)c2)CC(=O)N3)c1 (configuration not stated),-2.4%,0.3%
